Only some compounds are listed: those with a hit (about 5.2% of all), similar ones and a draw of the others.
Tau FP inhib: qHTS for Inhibitors of Tau Fibril Formation, Fluorescence Polarization; Microtubule-associated protein tau (Homo sapiens), P10636; K18 P301L tau heparin fibrillization, Alexa594 FP, 6 h; Potency, µM (top dose mostly 57.7 µM), for the others: at the highest dose activity, negative = inhibition, actives largely listed as inhibitors; hit rate 0.39% among 280,000; AID 1468, 2008; further: potency means the concentration at half of the fitted maximal effect; nearly all actives have a fitted effect of over 55% in size
Target sequence (P10636 561-689 P618L limits assumed): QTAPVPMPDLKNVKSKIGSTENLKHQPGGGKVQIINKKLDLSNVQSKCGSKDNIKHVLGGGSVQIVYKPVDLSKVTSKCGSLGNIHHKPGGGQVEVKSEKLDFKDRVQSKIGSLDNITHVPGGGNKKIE
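K18 P301L tau (15 uM unlabeled/0.24 uM Alexa 594-labeled, final) + compound + heparin 20 uM final; 100 mM NaOAc pH 7; 6 hr 37 C; ThT 30 uM final added, 1 hr RT; FP ex 555/em 632 nm.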
Sfp PPTase inh: qHTS Assay for Inhibitors of Bacillus subtilis Sfp phosphopantetheinyl transferase (PPTase). hit rate 3.5% among 310,000. Potency, µM, without a hit: largest response in the series, negative = inhibition, actives largely listed as inhibitors. Biochemical Sfp PPTase activity, qHTS;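 further: the enzyme is Sfp with the accession as filed and its product quenches rhodamine fluorescence; potency means the concentration at half of the fitted maximal effect; 0% = enzyme reaction without inhibitor and -100% = no enzyme wells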
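Reaction rates are the 30-min fluorescence difference (ex 525, em 598 nm) in wells containing 15 nM Sfp, 5 uM rhodamine-CoA and 12.5 uM BHQ-2-YbbR at pH 7.6 with 10 mM MgCl2.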
Tau fluor cs: Counterscreen qHTS for Inhibitors of Tau Fibril Formation, Fluorescence Polarization; Potency, µM (series often up to 57.7 µM), inactives show at the highest dose activity change, negative = decrease; tau K18 P301L Alexa594 fluorescence, heparin fibrillization; AID 1463, 2008; hit rate 0.93% among 280,000; further: potency means the concentration at half of the fitted maximal effect; nearly all actives have a fitted effect of over 55% in size
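Human K18 P301L tau (15 uM unlabeled plus 0.24 uM Alexa 594-labeled, final) in 100 mM sodium acetate pH 7 was mixed with compound and 20 uM heparin and incubated 6 hr at 37 C.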
Tau ThT inhib: qHTS for Inhibitors of Tau Fibril Formation, Thioflavin T Binding | Microtubule-associated protein tau (Homo sapiens), P10636 | recombinant tau K18 P301L (four-repeat tau fragment), heparin-induced fibrillization, ThT fluorescence | Potency, µM (doses to about 57.4 µM), without a hit: at the top dose activity, negative = inhibition, actives largely listed as inhibitors | hit rate 2.1% among 270,000 | AID 1460, 2008; further: potency means the concentration at half of the fitted maximal effect; nearly all actives have a fitted effect of over 55% in size
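Heparin-induced (20 uM) aggregation of recombinant human K18 P301L tau, 15 uM unlabeled with 0.24 uM labeled, pH 7 acetate buffer, 6 hr at 37 C with compound. Fibrils quantified by 30 uM ThT fluorescence after 1 hr ambient incubation.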
FBPA coupling cs: qHTS Assay for Inhibitors of Fructose-1,6-bisphosphate Aldolase from Giardia Lamblia: Coupling assay counterscreen. coupling enzyme system counterscreen, AmpLite Red fluorescence. activity change, negative = inhibition, % at 58.2 µM, hits read low. hit rate 0.67% among 290,000; in the data active means activity change below about -30%
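First, compound is pin-transferred into glyceraldehyde-3-phosphate coupling-enzyme reagent at 57.5 uM final and held 10 min at RT. Next, substrate, coupling system and AmpLite Red are added. After 20 min RT, fluorescence (525/598 nm) is read.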
The depositor's hits bear a star; ? = inconclusive; · = no result shown; [ ] = remark or other dose. Unless noted, the call rests on the fitted dose curve; in most records, active means well fitted curve in the direction sought with a large enough effect; inconclusive means small, poorly fitted or top-dose-only effect, or another doubt; inactive means no such curve, though single readings can be large; an effect the other way counts as inactive or inconclusive. Unless noted, on the % scale 0 is the no-effect control and ±100 the full control effect.

SMILES	Tau FP inhib	Sfp PPTase inh	Tau fluor cs	Tau ThT inhib	FBPA coupling cs
Cc1cccnc1NC(=S)NC(=O)c1cncc(Br)c1	-2%	?	6%	0%	1
CCOc1cccc(C(=O)Nc2c(C(=O)c3ccc(OC)cc3)oc3ccccc23)c1	?	·	?	-6%	·
COc1ccc(CNC(=O)C2CCCN(Cc3nc(-c4cccc(C)c4)oc3C)C2)cc1 (stereo unspecified)	5%	56µM*	-7%	-9%	-2
Clc1ccc(Cc2nn3c(Cn4nnc5ccccc54)nnc3s2)cc1	0%	28µM*	-17%	-22%	-1
Clc1ccc(-c2ccc(C=Nc3ccc(N4CCOCC4)cc3)o2)c(Cl)c1	-1%	-8%	-1%	?	-18
COc1ccc2c(=O)c3c(=O)n(Cc4ccco4)c(-c4ccco4)nc3oc2c1	-3%	?	?	28µM*	0
COc1cccc(-c2ccc3ncnc(N(C)C)c3c2)c1	·	?	·	·	-2
C/C(=N\NC(=O)c1ccc(Br)o1)c1cc2c(cc1NC(=O)CCC(=O)O)OCO2	·	45µM*	·	·	·
COC(=O)[C@@H](N)Cc1ccc(O)cc1	-6%	-7%	-4%	-3%	0
CC(=O)c1cccc(-n2c(CCC(=O)O)ccc2-c2ccccc2)c1	2%	71µM*	-2%	-17%	10
CCOC(=O)Cn1nc(N2CCN(c3ccc(F)cc3)CC2)ccc1=O	4%	·	-6%	-7%	·
CN(C)c1cc(N/N=C\c2ccccc2)nc(N(C)C)n1	3%	-1%	?	?	-39*
O=C(Nc1ccc(Br)cc1F)C1CCN(c2nc3ccccc3[nH]2)CC1	7%	·	-26%	?	·
c1c2c(cc3sc(N4CCOCC4)nc13)OCO2	0%	35µM*	-16%	?	-1
CC(C)(C)c1ccc(CNc2cc(N3CCOCC3)ccc2[N+](=O)[O-])cc1	28µM*	-6%	4µM*[quencher]	7.1µM*	-4
Cc1ccc(OCCSc2nc3ccccc3n2CC(=O)N2CCOCC2)cc1	-5%	·	-13%	?	·
Cc1c(F)c(N2CCNC(C)C2)cc2c1c(=O)c(C(=O)O)cn2C1CC1 (stereo unspecified)	·	16%	·	·	·
Cc1ccc2nc(SCC(=O)c3ccc4c(c3)OCO4)[nH]c2c1	0%	45µM*	-14%	?	-1
COc1ccc(-c2[nH]nc3c2C(c2ccoc2)C(C#N)=C(N)O3)cc1 (stereo unspecified)	0%	22%	-20%	?	0
COc1ccc(-c2n[nH]c(=S)n2-c2cc(OC)ccc2OC)cc1	-4%	79µM*	0%	-2%	1
Cc1c(N2C(=O)/C(=C3/C(=O)N(C)c4ccccc43)SC2=S)c(=O)n(-c2ccccc2)n1C	6%	-3%	-5%	?	-8
Cc1cc(C)cc(NC(=O)Nc2ccc3c(c2)N(C)C(=O)CS3)c1	?	-4%	11µM*[quencher]	-12%	-1
COc1ccc(-c2cn3nc(N4CCC(C(=O)NCc5ccccc5F)CC4)sc3n2)cc1	5%	·	-11%	?	·
CCn1c(O)c(N=Nc2ccc3ccccc3n2)c2ccccc21	2%	22µM*	-18%	4µM*	-4
C[C@@]1(O)C(O)[C@@H](CO)O[C@H]1n1cnc2c(NC3CCCC3)nc(Cl)nc21 (stereo partly specified)	-3%	12%	-10%	-3%	1
SMILES	Tau FP inhib	Sfp PPTase inh	Tau fluor cs	Tau ThT inhib	FBPA coupling cs
Cn1c(=O)[nH]c(=O)c2c1[nH]c(=S)n2CCCc1ccccc1	·	14µM*	·	·	1
CCCCCCSC1=C(C#N)C(c2ccccc2)CC(=O)N1 (stereo unspecified)	0%	6%	-6%	-10%	4
O=c1c(C(c2ccc(O)cc2)c2c(O)nc3n(c2=O)CCS3)c(O)nc2n1CCS2	-6%	14µM*	-22%	?	2
CC(=O)NCCNc1ncnc2ccc(-c3ccccc3C#N)cc12	·	9%	·	·	-1
S=C(c1ccc(-c2cccc(Cl)c2)o1)N1CCOCC1	-11%	20µM*	?	16µM*	1
CC(=O)NCCNc1ncncc1-c1ccc(N(C)C)cc1	·	?	·	·	-1
CCCc1cc(N2CCN(c3cc(Cl)ccc3C)CC2)n2cnnc2n1	-6%	·	-3%	?	·
COCCCCCCCCCCCC(=O)O	7%	1%	5%	-3%	1
C/C(=N/Nc1nc(-c2ccccc2F)nc2ccccc12)c1ccccc1O	6%	-29%	?	10µM*	0
COc1cc(CNc2ccc(N3CCCC3)cc2)ccc1OCc1ccccc1	?	?	?	5µM*	-20
O=C(COc1ccc([N+](=O)[O-])cc1)N/N=C/c1cc([N+](=O)[O-])ccc1N1CCOCC1	-3%	5%	-26%	4µM*	0
Cc1ncc(CO)c2c1Oc1nc(-c3ccccc3Cl)nc(SCc3ccccc3F)c1C2	0%	·	-5%	-5%	·
O=C(Cn1c(=O)n(Cc2ccco2)c(=O)c2c3c(sc21)CCCCC3)c1ccccc1	-1%	56µM*	-12%	?	4
CC(C)(C)c1ccc(OC(=O)Nc2ccc(O)c(C(=O)O)c2)cc1	-2%	50µM*	?	?	10
NS(=O)(=O)c1ccc(NC(=S)N2CCN(c3cccc(Cl)c3)CC2)cc1	1%	13µM*	-16%	?	-3
CN(C)c1ccc(N=C/C=C2\N(C)c3ccccc3C2(C)C)cc1	-7%	?	?	5µM*	-3
O=C(Cc1coc2ccc3ccccc3c12)N1CCCC1	6%	15%	10%	9%	-37*
CC(=O)N1CCc2cc(S(=O)(=O)CCC(=O)NCc3ccc(C)o3)ccc21	·	25µM*	·	·	0
COc1ccc(NC(=O)c2cc(C(C)=O)n3ccccc23)cc1Cl	?	·	28µM*[quencher]	-13%	·
COc1ccc(/C=C/C(=O)Nc2ccc3nc(N4CCCCC4)cc(C)c3c2)cc1OC	?	·	7.9µM*[quencher]	2.8µM*	·
Cc1cc2c(c(=O)n1Cc1cccnc1)C(c1ccccc1)C(C#N)=C(N)O2 (stereo unspecified)	-8%	-25%	-13%	-11%	1
N#Cc1c(-c2ccccc2)cc(-c2ccccc2)nc1SCC(=O)NCC(=O)O	8%	20µM*	-2%	-11%	13
CCOC(=O)C1=C(c2ccccc2)OC(N)=C(C#N)C1c1cccnc1 (stereo unspecified)	-5%	18%	-2%	-6%	-2
